Drawing on PubChem BioAssay, this text covers composite z-score and z-score for 4 compounds.

Where “and” joins values, the source holds several entries; their conditions need not be identical. Identical values can stand only once. Some compounds were tested as several samples or in several runs, with calls that do not always agree. Calls of active or inactive are those of the source.

A short description of experiment [1]: binders of probe aFSTL3 on microarray, primary screen, stem cell growth factor project, biochemical, small-molecule microarray, fluorescence 635/667 (AID 1064).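 Note: measures binding of the biotinylated anti-FSTL3 antibody to printed compounds.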 The settings on record: higher = more signal.
Experiment [2] in a line: binders from COS7 lysate, DM2A8 probe, primary screen, torsin A project, cell lysate, small-molecule microarray, fluorescence 635/667 (AID 1065). The settings on record: higher = more signal, COS7 lysate expressing mutant human TOR1A.
Experiment [3] in a line: binders of probe aFGF2 on microarray, primary screen, stem cell growth factor project, biochemical, small-molecule microarray, fluorescence 635/667 (AID 1067).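 Note: measures binding of biotinylated aFGF2 protein to printed compounds on slides; z-score merges feature fluorescence and signal-to-noise across triplicate slides.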 The settings on record: higher = more signal.
A short description of experiment [4]: binders of probe aFGF10 on microarray, primary screen, stem cell growth factor project, biochemical, small-molecule microarray, fluorescence 635/667 (AID 1071).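 Note: score merges 667 nm spot intensity and signal to noise from triplicate slides.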 As to conditions: higher = more signal.
Experiment [5] deals with Neurogenic locus notch homolog protein 2 (Homo sapiens) (UniProt Q04721). The experiment can be described thus: Notch2 binders on small-molecule microarrays, primary screen, biochemical, small-molecule microarray, 635 nm fluorescence, stem cell growth factors (AID 1073). The settings on record: Notch2 binding, higher = more signal.
Experiment [6] addresses Pro-neuregulin-1, membrane-bound isoform (Homo sapiens) (UniProt Q02297). Nature of the experiment: NRG1 binders on small-molecule microarrays, primary screen, psychiatric disease protein project, biochemical, small-molecule microarray, fluorescence 635/667 (AID 1075).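 Note: score combines 667 nm spot fluorescence with signal to noise.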 The settings on record: NRG1 binding, 635 nm fluorescence, higher = more signal.
The test system of experiment [7] is Neuregulin-1 EGF-like domain. Nature of the experiment: binders of neuregulin-1 EGF-like domain, primary screen, biochemical, small-molecule microarray, 635 nm fluorescence (AID 1081).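 Note: binding of the protein to compounds printed on small-molecule microarray slides.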 As to conditions: small-molecule microarray binding, higher = more signal.
Experiment [8] is described as follows: FRG1 promoter luciferase signal modulators, primary screen, FRG1 inhibition for FSHD, cell-based, C2C12 myotubes, firefly/Renilla luciferase, luminescence (AID 1084). As to conditions: higher = more signal, called active from +8 up or from −8 down.
A short description of experiment [9]: binders of probe aFST on microarray, primary screen, stem cell growth factor project, biochemical, small-molecule microarray, fluorescence 635/667 (AID 1086).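 Note: score merges 667 nm fluorescence with signal-to-noise of each printed compound spot.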 As to conditions: higher = more signal.
The nature of experiment [10]: binders of probe aHhip on microarray, primary screen, stem cell growth factor project, biochemical, small-molecule microarray, fluorescence 635/667 (AID 1087).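 Note: score merges spot fluorescence at 667nm with spot signal to noise ratio.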 The settings on record: higher = more signal.
Experiment [11] deals with PRMT1 (protein arginine N-methyltransferase 1). The experiment can be described thus: PRMT1 binders on small-molecule microarrays, primary screen, biochemical, small-molecule microarray, 635 nm fluorescence (AID 1088).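 Note: binding of Prmt1 protein to compounds spotted on small-molecule microarray slides.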 The settings on record: small-molecule microarray binding, higher = more signal.
Experiment [12] in a line: yeast growth modulation, basal conditions, primary screen, YJM789 clinical isolate, OD600, 24 h (AID 1089).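 Note: growth of clinical yeast isolate S. cerevisiae YJM 789 seeded 1000 cells per well; test concentration not given here.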 The settings on record: S. cerevisiae YJM789 growth, higher = more signal, called active from +8 up or from −8 down.
Experiment [13] in a line: fission yeast growth modulation, primary screen, strain 972, OD600, 24 h, no modulator (AID 1090).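 Note: basal condition with compound alone and no growth modifier present; test concentration not given here.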 As to conditions: S. pombe 972 growth, higher = more signal, called active from +8 up or from −8 down.
A short description of experiment [14]: S. cerevisiae growth modulation with rapamycin, primary screen, strain BY4716, OD600, 96 h (AID 1091). Note: test concentration not given here. The settings on record: higher = more signal, called active from +8 up or from −8 down.
The target of experiment [15] is Torsin-1A-interacting protein 2 (Homo sapiens) (UniProt Q8NFQ8). The experiment can be described thus: LULL1 binders on small-molecule microarray, primary screen, cell lysate, human LULL1 lysate, 635/667 nm fluorescence (AID 1092).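 Note: probe is lysate of COS7 cells overexpressing human LULL1; score merges per-feature 667 nm fluorescence with signal-to-noise.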 As to conditions: hLULL1 lysate binding, 635 nm fluorescence, higher = more signal.
A short description of experiment [16]: E. coli growth modulation, two-sided OD650, primary screen, E. coli filamentation project, strain DRC41, 24 h (AID 1093).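 Note: MC1000 strain lacking acrAB efflux and sulA so SOS filamentation is blocked; test concentration not given here.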 The settings on record: OD650, 24 h, higher = more signal, called active from +8 up or from −8 down.
The nature of experiment [17]: small-molecule microarray binders of probe aLefty2, primary screen, biochemical, biotinylated probe, 635/667 nm fluorescence (AID 1094).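 Note: score merges spot fluorescence near 667 nm with spot signal-to-noise ratio.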 As to conditions: higher = more signal.
Experiment [18] relates to Noggin (protein binding on small-molecule microarray). Nature of the experiment: Noggin binders on small-molecule microarray, primary screen, biochemical, 635/667 nm fluorescence (AID 1095).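 Note: score merges 667 nm feature fluorescence with signal to noise over triplicate slides.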 As to conditions: 635 nm fluorescence, higher = more signal.
Experiment [19] addresses Neurogenic locus notch homolog protein 3 (Homo sapiens) (UniProt Q9UM47). The experiment can be described thus: NOTCH3 binders on small-molecule microarray, primary screen, biochemical, 635/667 nm fluorescence (AID 1096). As to conditions: NOTCH3 binding, 635 nm fluorescence, higher = more signal.
Experiment [20] is described as follows: small-molecule microarray binders of probe aEGFR, primary screen, biochemical, biotinylated probe, 635/667 nm fluorescence (AID 1097).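 Note: probe is a biotinylated anti-EGFR antibody binding compounds printed on slides; score combines fluorescence near 667 nm and signal to noise of each spot.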 As to conditions: higher = more signal.

Sequence of Neurogenic locus notch homolog protein 2 (Homo sapiens) (Q04721 whole entry, looked up, canonical isoform): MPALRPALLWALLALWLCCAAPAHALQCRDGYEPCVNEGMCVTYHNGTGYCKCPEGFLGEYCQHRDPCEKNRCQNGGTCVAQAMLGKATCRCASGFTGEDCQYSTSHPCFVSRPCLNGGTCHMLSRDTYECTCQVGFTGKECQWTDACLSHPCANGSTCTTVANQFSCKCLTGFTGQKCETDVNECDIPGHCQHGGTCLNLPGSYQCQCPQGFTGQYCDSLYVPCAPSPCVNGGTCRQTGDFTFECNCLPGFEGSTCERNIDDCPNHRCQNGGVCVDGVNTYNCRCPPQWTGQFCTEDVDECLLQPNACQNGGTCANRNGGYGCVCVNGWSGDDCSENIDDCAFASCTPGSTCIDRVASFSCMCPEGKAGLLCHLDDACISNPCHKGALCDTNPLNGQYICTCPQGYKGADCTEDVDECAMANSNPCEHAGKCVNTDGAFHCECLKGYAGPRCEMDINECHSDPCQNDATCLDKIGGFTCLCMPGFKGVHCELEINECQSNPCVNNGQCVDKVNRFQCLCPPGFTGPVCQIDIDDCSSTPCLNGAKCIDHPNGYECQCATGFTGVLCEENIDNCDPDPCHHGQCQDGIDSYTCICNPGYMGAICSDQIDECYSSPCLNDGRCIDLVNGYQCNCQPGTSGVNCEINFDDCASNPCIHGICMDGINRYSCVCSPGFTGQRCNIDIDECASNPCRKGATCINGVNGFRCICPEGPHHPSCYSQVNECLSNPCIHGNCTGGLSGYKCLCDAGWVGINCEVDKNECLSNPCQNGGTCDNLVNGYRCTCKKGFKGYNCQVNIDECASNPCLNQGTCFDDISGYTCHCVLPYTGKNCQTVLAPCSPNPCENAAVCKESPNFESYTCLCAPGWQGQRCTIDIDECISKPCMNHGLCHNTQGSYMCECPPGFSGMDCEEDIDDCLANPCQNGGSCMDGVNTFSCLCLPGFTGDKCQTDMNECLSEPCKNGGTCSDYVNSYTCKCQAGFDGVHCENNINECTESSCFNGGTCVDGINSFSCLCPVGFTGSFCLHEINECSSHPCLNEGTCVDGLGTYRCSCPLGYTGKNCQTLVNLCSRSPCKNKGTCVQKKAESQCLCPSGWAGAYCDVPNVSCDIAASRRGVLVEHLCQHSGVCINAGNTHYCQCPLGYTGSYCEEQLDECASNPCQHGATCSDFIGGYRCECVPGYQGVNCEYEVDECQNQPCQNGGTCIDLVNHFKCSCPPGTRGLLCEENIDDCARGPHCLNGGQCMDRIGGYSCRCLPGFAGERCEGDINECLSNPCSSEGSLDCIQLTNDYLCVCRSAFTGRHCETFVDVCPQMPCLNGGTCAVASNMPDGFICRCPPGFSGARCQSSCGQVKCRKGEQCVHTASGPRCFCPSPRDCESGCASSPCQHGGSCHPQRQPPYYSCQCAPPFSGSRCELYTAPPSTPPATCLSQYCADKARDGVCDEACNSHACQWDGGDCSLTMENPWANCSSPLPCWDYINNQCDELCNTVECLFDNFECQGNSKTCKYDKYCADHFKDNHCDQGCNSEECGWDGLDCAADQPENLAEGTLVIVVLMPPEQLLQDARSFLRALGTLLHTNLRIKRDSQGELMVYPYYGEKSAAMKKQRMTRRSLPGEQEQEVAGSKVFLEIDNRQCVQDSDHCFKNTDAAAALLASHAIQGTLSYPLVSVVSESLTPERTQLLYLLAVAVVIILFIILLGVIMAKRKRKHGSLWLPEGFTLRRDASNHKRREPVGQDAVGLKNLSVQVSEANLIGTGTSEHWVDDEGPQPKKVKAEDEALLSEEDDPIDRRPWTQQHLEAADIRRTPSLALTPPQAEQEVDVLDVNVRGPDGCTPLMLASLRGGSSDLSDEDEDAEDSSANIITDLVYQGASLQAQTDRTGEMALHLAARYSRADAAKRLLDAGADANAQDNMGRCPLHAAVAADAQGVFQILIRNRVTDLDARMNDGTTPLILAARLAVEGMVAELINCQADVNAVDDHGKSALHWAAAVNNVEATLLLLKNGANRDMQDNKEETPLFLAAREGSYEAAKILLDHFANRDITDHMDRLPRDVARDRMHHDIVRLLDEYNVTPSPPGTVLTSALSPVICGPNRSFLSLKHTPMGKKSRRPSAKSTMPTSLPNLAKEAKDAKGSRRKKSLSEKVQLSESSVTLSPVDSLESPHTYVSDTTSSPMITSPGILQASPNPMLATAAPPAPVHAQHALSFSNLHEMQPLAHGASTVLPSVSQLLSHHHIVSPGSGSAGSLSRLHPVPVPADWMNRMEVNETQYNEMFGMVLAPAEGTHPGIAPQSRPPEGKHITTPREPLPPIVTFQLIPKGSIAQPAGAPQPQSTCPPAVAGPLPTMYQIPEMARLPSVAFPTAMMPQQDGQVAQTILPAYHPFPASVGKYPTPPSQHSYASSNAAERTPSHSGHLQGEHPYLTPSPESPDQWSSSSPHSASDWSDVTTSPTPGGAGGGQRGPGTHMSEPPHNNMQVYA
Sequence of Pro-neuregulin-1, membrane-bound isoform (Homo sapiens) (Q02297 whole entry, looked up, the tested form may be a part, canonical isoform): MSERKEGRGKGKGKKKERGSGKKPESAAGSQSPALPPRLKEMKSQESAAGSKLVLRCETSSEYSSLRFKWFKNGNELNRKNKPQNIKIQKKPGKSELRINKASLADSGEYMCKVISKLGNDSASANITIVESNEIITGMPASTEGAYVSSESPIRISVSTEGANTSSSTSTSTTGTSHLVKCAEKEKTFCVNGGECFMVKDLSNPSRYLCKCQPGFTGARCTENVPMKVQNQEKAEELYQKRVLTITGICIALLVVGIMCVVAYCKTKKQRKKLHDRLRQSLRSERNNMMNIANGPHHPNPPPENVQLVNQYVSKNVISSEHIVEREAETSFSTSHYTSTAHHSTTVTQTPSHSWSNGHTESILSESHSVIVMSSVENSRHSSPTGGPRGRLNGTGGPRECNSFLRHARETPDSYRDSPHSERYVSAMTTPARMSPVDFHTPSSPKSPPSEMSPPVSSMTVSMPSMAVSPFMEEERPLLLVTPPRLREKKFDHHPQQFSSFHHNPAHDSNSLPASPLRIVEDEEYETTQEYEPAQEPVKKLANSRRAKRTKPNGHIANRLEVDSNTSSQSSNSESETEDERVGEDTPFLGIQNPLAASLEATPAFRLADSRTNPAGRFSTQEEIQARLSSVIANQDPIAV
Sequence of Torsin-1A-interacting protein 2 (Homo sapiens) (Q8NFQ8 whole entry, looked up): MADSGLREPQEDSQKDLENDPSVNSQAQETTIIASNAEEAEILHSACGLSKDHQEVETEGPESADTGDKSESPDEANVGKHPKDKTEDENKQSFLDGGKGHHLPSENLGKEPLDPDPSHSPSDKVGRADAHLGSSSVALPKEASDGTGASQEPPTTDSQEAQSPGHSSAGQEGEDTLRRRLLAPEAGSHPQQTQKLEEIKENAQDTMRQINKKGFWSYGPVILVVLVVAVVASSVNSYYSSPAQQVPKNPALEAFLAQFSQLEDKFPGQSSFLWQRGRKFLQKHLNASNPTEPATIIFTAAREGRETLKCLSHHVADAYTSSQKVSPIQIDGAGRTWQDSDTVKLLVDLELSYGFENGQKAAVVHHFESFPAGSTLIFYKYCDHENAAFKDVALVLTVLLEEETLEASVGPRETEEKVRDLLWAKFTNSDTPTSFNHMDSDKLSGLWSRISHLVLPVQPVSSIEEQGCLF

With `CO[C@@H]1C=CCC(=O)N2CCC[C@H]2C(=O)OC[C@H](C)C(=O)OC[C@H]1C`, the composite z-score in experiment [1] was -0.368; in experiment [2] it was 1.3; in experiment [3], -0.0676; in [4] it was 0.0525; in experiment [5], -0.244; in [6], -0.226. Besides, the composite z-score in experiment [7] is 1.07; in experiment [9], 0.191; in experiment [10], 0.501; in [11] it was 0.59; in experiment [15], -0.246; in experiment [17] it was -0.0693. Further, the values for the composite z-score in experiment [18], in [19] and in experiment [20] were 1.41, -0.13 and 0.163, respectively. The z-score was 0.0531 (inactive) in experiment [8]; 0.741 (inactive) in experiment [12]; -0.295 (inactive) in experiment [13]; -0.606 (inactive) in [14]; 0.714 (inactive) in [16].

`O=c1n(-c2ccccc2)c(=O)n2n1CC[C@@H]1C(=NOC[C@@H](O)COCc3ccco3)[C@H]3O[C@H]3[C@@H](O)[C@@H]12`: the composite z-score was -0.538 and -0.609 in experiment [1]; 1.27 and 1.24 in experiment [2]; -0.209 and -0.258 in experiment [3]; 0.265 and -0.486 in experiment [4]; -0.0496 and 0.156 in experiment [5]; -0.498 and -0.0731 in experiment [6]. In addition, the composite z-score in [7] was 0.874 and -0.672; in experiment [9] it was 0.0872 and 0.231; in [10] it was -0.0994 and -0.069; in experiment [11], 1.23 and -0.267; in experiment [15], 0.264 and -1.26; in experiment [17], -0.107 and -0.0797. Besides, the composite z-score in [18] is 1.06 and 0.325; in experiment [19] it was 0.827 and -0.585; in [20] it was -0.139 and -0.0512. The z-score is 0.193 (inactive) and -0.52 (inactive) in [8]; -0.188 (inactive) and 0.0291 (inactive) in experiment [12]; -0.7 (inactive) and 0.498 (inactive) in [13]; 0.0488 (inactive) and 0.801 (inactive) in experiment [14]; -0.517 (inactive) and 0.0684 (inactive) in experiment [16].

For the compound `CCC[C@@H]1C[C@@]1(CCC)[C@@H](NC(=O)c1ccc(-c2ccccc2)cc1)c1cccc(Cl)c1`, the composite z-score in experiment [1] was 2.36 and 0.236; in experiment [2], 0.995 and -0.712; in experiment [3], 0.736 and -0.171; in [4], -0.636 and 0.226; in experiment [5], -1.01 and 1.53; in experiment [6], -0.612 and 1.2. Besides, the composite z-score is -0.62 and 1.11 in [7]; 1.96 and 0.48 in [9]; 2.73 and 0.663 in [10]; -0.13 and -0.434 in experiment [11]; 0.678 and 3.32 in [15]; 1.07 and 0.266 in experiment [17]. Moreover, the composite z-score in experiment [18] is 0.191 and -0.508; in experiment [19] it was -0.585 and 0.419; in [20] it was 0.78 and -0.0975. Moreover, the z-score in [8] was -1 (inactive) and 0.245 (inactive); in [12], -0.173 (inactive) and 0.948 (inactive); in experiment [13], -12.7 (active) and 1.75 (inactive); in experiment [14] it was -0.86 (inactive) and 1.18 (inactive); in experiment [16], -1.33 (inactive) and -0.003 (inactive).

With `CON(C)C(=O)c1nnc2c3ccccc3n(S(=O)(=O)c3ccc(C)cc3)c2n1`, the composite z-score in [1] is -0.492 and -0.386; in experiment [2] it was 0.216 and 0.226; in experiment [3] it was -0.208 and 0.0937; in experiment [4], 0.455 and 0.814; in experiment [5], 0.81 and 0.675; in experiment [6], 1.08 and 0.789. Moreover, the composite z-score is 0.804 and 1.19 in experiment [7]; -0.458 and 0.184 in [9]; 0.12 and 0.28 in [10]; -0.0043 and 1.58 in experiment [11]; 1.2 and 1.93 in [15]; -0.0944 and -0.229 in experiment [17]. For the same compound, the composite z-score in experiment [18] was 0.423 and 0.772; in [19], 0.233 and 1.04; in [20], -0.0238 and -0.171. For the same compound, the z-score in experiment [8] was 161 (active) and 193 (active); in experiment [12], -0.461 (inactive) and 0.111 (inactive); in [13] it was -0.823 (inactive) and -1.05 (inactive); in experiment [14] it was 0.171 (inactive) and -0.671 (inactive); in experiment [16], 0.155 (inactive) and 0.517 (inactive).
